According to the supplement of paper PMC10477191:
± gives the standard deviation of the averaged measurements.

Test system: Drosophila ezoana antennal basiconic sensillum ab5
Test: odor-evoked OSN spike response (post minus pre-stimulus); higher = stronger neuronal excitation
Settings: odor dilution: 10^-4
Description: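 Single sensillum recordings from antennal basiconic sensilla of D. ezoana. A 500 ms pulse of odorant (10^-4 in mineral oil or DMSO) was delivered; the response is the change in action potential frequency between the 1 s pre- and post-stimulus windows (spikes/s).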

CC(=O)OC/C=C(\C)CCC=C(C)C [geranyl acetate] and CC(=O)c1ccccc1 [Acetophenone] are within error of each other in “odor-evoked OSN spike response” value: 112 ± 41 spikes/s for the first, 77.7 ± 24 spikes/s for the second.

For COc1cccc(OC)c1O [Phenol, 2,6-dimethoxy- (powder)], the “odor-evoked OSN spike response” value was 86.2 ± 29 spikes/s.
